Source: PubChem (The Scripps Research Institute Molecular Screening Center)
A selection: hits, their analogues and other compounds. The true share with any hit is near 2.6%.
IEC-6 cytotox – counter-screen for KLF5 inhibitors: cytotoxicity in IEC-6 cells. AID 1825. 290,000 tested, 0.78% active. IEC-6 cytotoxicity, luminescence viability. inhibition, % at 5 µM; in the data active means inhibition above about 22%;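 further: 0% = plate median of test compound wells and 100% = cytotoxic reference compound wells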
KLF5 inh – kruppel-like factor 5 inhibition | DLD-1 KLF5 promoter-luciferase reporter, luminescence | inhibition, % at 5 µM | 290,000 tested, 0.23% active;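 active means inhibition above a per-plate limit of that plate's mean compound inhibition plus 3 SD, cut at about 60% in these data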;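 further: 0% = DMSO wells and 100% = LY294002 at 200 µM; higher means less KLF5 promoter-driven luciferase light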
Ba/F3 V617F tox – lowers viability of Ba/F3 cells expressing EpoR and JAK2V617F; AID 1446; ATP luminescence; inhibition, % at 5.6 µM; 220,000 tested, 1.1% active;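 active means inhibition above the campaign mean plus 3 SD over all tested compounds, cut at about 24% in these data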;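 further: cytokine-independent growth of Ba/F3 cells driven by EpoR plus mutant JAK2; 0% = DMSO-treated cells and 100% = JAK inhibitor I control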
DNA FID counter – fluorescent intercalator displacement, NS3 helicase counter-screen | DNA fluorescent intercalator displacement, fluorescence | inhibition, % at 7.9 µM | 290,000 tested, 0.17% active; in the data active means inhibition above about 37%;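 further: 0% = vehicle and 100% = reference compound; higher means more ethidium bromide displaced from hairpin DNA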
GPR7 antagonist – human neuropeptides B/W receptor 1 antagonism | inhibition, % at 4.4 µM | GPR7-expressing cells, fluorescence antagonist assay | 290,000 tested, 1.1% active | AID 1861; in the data active means inhibition above about 16%, passing the limit was not always enough;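 further: cells stimulated with the agonist NPW; 0% = agonist with vehicle and 100% = vehicle without agonist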
Target sequence (P48145 whole entry, looked up): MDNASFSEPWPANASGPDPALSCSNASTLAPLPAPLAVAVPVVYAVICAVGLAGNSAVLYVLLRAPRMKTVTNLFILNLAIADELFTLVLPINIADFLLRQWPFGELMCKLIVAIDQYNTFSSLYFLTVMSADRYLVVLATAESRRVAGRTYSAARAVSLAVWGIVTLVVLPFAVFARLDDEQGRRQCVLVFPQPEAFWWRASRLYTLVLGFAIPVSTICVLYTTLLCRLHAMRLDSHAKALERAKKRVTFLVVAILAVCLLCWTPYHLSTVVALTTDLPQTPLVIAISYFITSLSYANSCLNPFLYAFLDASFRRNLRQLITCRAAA
BaF3 parental – reduces parental Ba/F3 cell viability, JAK2V617F counter-screen; CellTiter-Glo ATP luminescence; inhibition, % at 5.6 µM; 220,000 tested, 1.1% active; AID 1486;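 active means inhibition above a per-campaign cutoff, the mean inhibition of all tested compounds plus 3 SD, cut at about 27% in these data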;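 further: 0% = DMSO wells and 100% = JAK Inhibitor I control wells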
* = called active by the depositor; . = not tested or not shown.

SMILES	IEC-6 cytotox	KLF5 inh	Ba/F3 V617F tox	DNA FID counter	GPR7 antagonist	BaF3 parental
Oc1ccc(Nc2nc(-c3ccc4ccccc4c3)cs2)cc1	4	-190	99*	10	1	57*
Cc1ccc2ncnc(NCCCN3CCOCC3)c2c1	1	-5	0	12	-10	3
Clc1ccc(-n2cc(-c3ccc(Br)cc3)[n+]3c2CCCCC3)cc1	-3	-20	55*	6	-3	60*
Cc1c(NS(=O)(=O)c2ccc(S(=O)(=O)c3ccccc3)s2)c(=O)n(-c2ccccc2)n1C	-8	-34	-7	-36	-11	-2
Cc1noc(NC(=O)c2ccccc2)c1C#N	-4	2	-2	0	-1	-4
Cc1ccc(N2CC(O)(c3cccs3)[N+]3=C2CCCC3)cc1 (configuration not stated)	4	-7	9	2	-7	45*
CCCn1c(SCC(=O)N2CCCCC2)nnc1-c1ccccn1	0	-9	-1	-7	-12	0
COc1ccccc1N=c1oc2cc(O)ccc2cc1C(N)=O	21	-57	32*	8	-5	34*
C[C@@H](C(=O)NCCc1c[nH]c2ccccc12)[C@@H]1C[C@@]1(C)[C@@H](NC(=O)OCc1ccccc1)c1ccccc1	4	-23	-1	-36	19	6
COc1ccc(C(=O)C2CCCN(C(=O)c3ccc(CSC)o3)C2)cc1F (configuration not stated)	-5	-7	.	-41	-8	.
Cn1c(=O)[nH]c(=O)c2c1nc(CN1CCN(c3cccc(Cl)c3)CC1)n2CCCc1ccccc1	-4	-11	-4	-4	-5	1
CCCCCOc1ccc(Br)cc1CSC(=N)N	49*	25	60*	29	72*	47*
CC(SCC(=O)Nc1ccc(S(=O)(=O)N2CCCCC2)cc1)C(=O)O (configuration not stated)	-9	-21	1	-7	19*	7
Cc1ccccc1N1CC(O)(c2cccs2)[N+]2=C1CCCC2 (configuration not stated)	0	-7	7	1	13	6
CC(C)Oc1ncnc2c1[nH]c1ccccc12	6	-35	0	-2	-7	36*
Cc1ccc(COc2ccc(Br)cc2/C=N/O)cc1	4	-122	2	-3	2	4
C/C(=N/NC(=O)c1cccs1)c1c(C)[nH]n(-c2nc3ccccc3s2)c1=O	42*	-80	48*	-14	-5	49*
Oc1cccc(CN2CCCCC2)c1	2	-13	-2	4	2	3
COCCn1c(C)cc(C(=O)COC(=O)c2ccc(Br)o2)c1C	-1	-1	-1	-17	19*	3
CCOc1ccc(NC(=O)CN(C)S(=O)(=O)c2cccc3cccnc23)cc1	-5	6	.	-30	-25	.
C=CC[n+]1ccc(/C=C2\C=Cc3cc(C)ccc3N2CC)c2ccccc21	39*	4	100*	8	26*	85*
OC1=C(O)c2nc3cc(F)ccc3nc21	4	-8	4	38*	-2	-2
C(=N\Nc1nc(Nc2ccccc2)nc(Nc2ccccc2)n1)/c1cccnc1	29*	7	-1	-7	-1	12
Cc1cc(=O)[nH]c2ccccc12	-2	-36	-1	0	1	6
CC1=NNC(=O)/C1=C\c1cn(-c2ccccc2)nc1-c1ccccc1	-10	-17	1	-8	55*	10
SMILES	IEC-6 cytotox	KLF5 inh	Ba/F3 V617F tox	DNA FID counter	GPR7 antagonist	BaF3 parental
O=C(C1CCN(S(=O)(=O)c2ccc3ccccc3c2)CC1)N1CCN(c2ncccn2)CC1	2	-32	0	-46	-1	3
C[n+]1ccc(/C=C/c2ccc(Br)cc2)cc1	-2	-18	79*	8	-10	83*
CCOC(=O)C1CCCN(c2c(N3CCc4ccccc4C3)c(=O)c2=O)C1 (configuration not stated)	-2	5	1	-23	22*	5
CCn1nc(CC(=O)Nc2nnc(CC(=O)N3CCCCC3)s2)c2ccccc2c1=O	2	-11	-4	-19	1	2
CSc1cccc(NC(=O)c2cnccn2)c1	0	-57	-2	0	3	3
CCC1CCCCN1C(=O)c1noc(C(C)C)c1[N+](=O)[O-] (configuration not stated)	2	43	-1	-3	19*	8
COc1cc(C2CC(=O)c3c([nH]c(C(=O)OCCOC(C)C)c3C)C2)cc(OC)c1OC (configuration not stated)	6	12	13	-32	18*	19
O=C1CSC(c2ccncc2)N1Cc1ccc(F)cc1 (configuration not stated)	-3	-2	0	-17	5	-1
